# PubChem BioAssay AID1851 (National Center for Advancing Translational Sciences (NCATS), 2009)
# About 5,800 (36%) of roughly 16,000 compounds were called active. Roughly 23% stayed inconclusive and do not appear here. This is one part of the list. Unmarked numbers belong to inactive results. Calls follow the shape of the dose curve; as a rule, active = well fitted curve in the direction sought with a large enough effect; inconclusive = small, poorly fitted or top-dose-only effect, or effect the other way; inactive = no such curve, though single readings can be large or run the other way.
# Target: Cytochrome P450 2C19 (Homo sapiens) (UniProt P33261)
# Experiment: Cytochrome panel assay with activity outcomes
# Conditions: recombinant CYP, pro-luciferin dealkylation, luminescence, p450-cyp2c19; series mostly up to 57.1 µM
# % is scaled to controls: 0 for no effect and ±100 for the full control effect.
# Cytochrome P450 2C19 (Homo sapiens), sequence (P33261 whole entry, looked up): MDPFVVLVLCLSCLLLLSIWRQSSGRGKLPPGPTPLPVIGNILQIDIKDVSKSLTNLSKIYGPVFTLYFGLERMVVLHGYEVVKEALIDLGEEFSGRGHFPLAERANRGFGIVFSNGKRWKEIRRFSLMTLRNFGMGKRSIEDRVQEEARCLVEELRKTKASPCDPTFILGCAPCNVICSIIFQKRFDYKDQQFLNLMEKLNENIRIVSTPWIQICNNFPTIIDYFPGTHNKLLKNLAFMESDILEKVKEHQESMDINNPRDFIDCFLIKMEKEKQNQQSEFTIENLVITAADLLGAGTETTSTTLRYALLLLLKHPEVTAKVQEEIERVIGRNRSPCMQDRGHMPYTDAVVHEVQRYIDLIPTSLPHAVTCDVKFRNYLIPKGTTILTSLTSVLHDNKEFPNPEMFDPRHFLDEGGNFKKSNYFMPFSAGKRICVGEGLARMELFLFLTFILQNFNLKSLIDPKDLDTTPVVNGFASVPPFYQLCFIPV
SMILES,AC50,"activity, negative = inhibition"
Cc1[nH]n2c(=O)c3c(nc2c1-c1cccc2ccccc12)CCC3,8.91 µM (active),
COc1ccc2c(=O)c(-c3ccccc3C)c(C)oc2c1,20 µM (active),
COc1ccc(-c2nc(C(=O)N3CCN(C)CC3)sc2-c2ccc(OC)cc2)cc1,inactive,
NC(=O)c1cc[n+](CC2=C(C(=O)[O-])N3C(=O)[C@@H](NC(=O)Cc4cccs4)[C@@H]3SC2)cc1,inactive,
COc1cc(=O)n2c(n1)SCCC2,inactive,
COc1cc(NC(=O)c2ccccc2)c(OC)cc1NC(=O)CN1CCN(c2ccccn2)CC1,17.8 µM (active),
O=C(O)CSc1sc(=S)sc1SCC(=O)O,10 µM (active),
COc1ccc(Cc2c(N)nc(N)nc2N)cc1,inactive,
Cc1ccc(NS(=O)(=O)c2cc(C(=O)NCc3ccccn3)ccc2Cl)cc1,5.01 µM (active),
COc1cccc(N(C(=O)Cn2nnc(-c3ccc(C)cc3)n2)C(C(=O)NC(C)(C)C)c2c[nH]c3ccccc23)c1 (configuration not stated),10 µM (active),
O=C(O)C(=O)/C=C(\O)c1ccc(Br)cc1,,29% [at 11.4 µM]
O=S(=O)(C[C@H](O)C(Cl)(Cl)Cl)NNc1ccccc1,,-25.2% [at 11.4 µM]
O=S(=O)(c1cnccc1N1CCN(CCO)CC1)N1CCCC1,,33.1% [at 11.4 µM]
COC(=O)c1ccc(C(NC(=O)c2ccccc2)[C@]2(C)C[C@H]2C2CCCCC2)cc1 (some centres not stated),2.51 µM (active),
COc1cccc(OCC(=O)NN=C2c3ccccc3-c3ccccc32)c1,0.708 µM (active),
O=c1c2ccccc2sc2c(CO)ccc(NCCN3CCCCC3)c12,,-24.6% [at 11.4 µM]
CN1CCN(/C=N/C2=C(C#N)C(c3ccccc3)C3=C(CC(C)(C)CC3=O)O2)CC1 (configuration not stated),20 µM (active),
C=CCn1c(=O)c2c(nc(Br)n2Cc2ccccc2Cl)n(C)c1=O,0.794 µM (active),
ClC(=Nc1cccc2ccccc12)N(c1ccccc1)c1ccccc1,2.51 µM (active),
Clc1ccc(/C=N/Nc2nnc(-c3ncc[nH]3)c3ccccc23)cc1,11.2 µM (active),
CCOc1ccc(/C(O)=C2/C(=O)C(=O)N(CC3CCCO3)C2c2ccc(C)o2)cc1 (configuration not stated),inactive,

SMILES,AC50,"activity, negative = inhibition"
O=C(OCC(=O)c1cccs1)c1cccc(C(=O)OCC(=O)c2cccs2)n1,17.8 µM (active),
O=S(=O)(c1ccc(Br)cc1)N1CCN(S(=O)(=O)c2ccc(Br)cc2)CC1,,-4.78% [at 11.4 µM]
Fc1ccc(-c2[nH]ncc2-c2nnnn2-c2ccccc2)c(F)c1,0.631 µM (active),
O=c1oc2ccccc2cc1-c1csc(NN=C2CCCCC2)n1,1.58 µM (active),
O=C(c1csnn1)N1CCC2(CCN(Cc3nccs3)CC2)CC1,inactive,
CN(C)CCO[C@](C)(c1ccccc1)c1ccccn1,inactive,
Cc1cc(C)c(C(N)=O)c(NC(=O)Nc2ccccc2)n1,inactive,
NCCCCNS(=O)(=O)c1cccc2c(Cl)cccc12,0.1 µM (active),
CCOc1ccc(N2C(=O)C3C4C=CC(CC4)C3C2=O)c([N+](=O)[O-])c1 (configuration not stated),3.98 µM (active),
COc1[nH]c2ccc(F)cc2c1C(=O)OCC1CCN(CCNS(C)(=O)=O)CC1,inactive,
O=C(Oc1ccccc1)N1CCC2(CCCN(c3ccccn3)C2)CC1,7.94 µM (active),
CN(C)C(=C(C#N)C#N)N1CCN(c2ccc(Cl)c(Cl)c2)CC1,10 µM (active),
Cn1c(=O)n(C)c2cc(/C=N/NC(=O)c3ccc(Cl)cc3Cl)ccc21,3.98 µM (active),
CCn1cc(-c2nnnn2-c2ccc(Cl)cc2)c(=O)c2ccccc21,17.8 µM (active),
CCOC(=O)CC(NC(=O)c1cccs1)c1ccc(OCC)cc1 (configuration not stated),2.82 µM (active),
COc1ccc(Oc2ncc3nc(-c4cn(C)c5ccccc45)c(=O)n(C)c3n2)cc1,inactive,
Cn1c(CNC(=O)Nc2ccccc2)nnc1SCc1ccccc1,7.08 µM (active),
Oc1cc2c(c(Cl)c1O)CCNC[C@H]2c1ccccc1,inactive,
O=C(O)/C(=C\c1ccccc1)c1ccccc1,,11.9% [at 11.4 µM]
Cc1ccc(C2=NN(S(C)(=O)=O)C(c3cccs3)C2)cc1 (configuration not stated),0.447 µM (active),
COc1cccc(C(C(=O)Nc2ccc(F)cc2)N(C(=O)Cn2nnc3ccccc32)C2CC2)c1 (configuration not stated),20 µM (active),

SMILES,AC50,"activity, negative = inhibition"
COc1cccc(-c2ccc3ncnc(NCc4cccs4)c3c2)c1,10 µM (active),
O=C(NC(=S)Nc1cccc(Cl)c1N1CCCCC1)c1cccs1,2.51 µM (active),
O=C(COc1ccccc1Cl)Nc1cc(Cl)ccc1Oc1ccccc1,1 µM (active),
CCCCOc1ccc(OC(=O)c2cccnc2)cc1,17.8 µM (active),
CCOC(=O)C1=C(N)n2c(s/c(=C\c3ccco3)c2=O)=C(C(=O)OCC)C1c1ccco1 (configuration not stated),8.91 µM (active),
COc1ccc(/C=C(/C#N)C(=O)Nc2cc(C)ccc2C)cc1C(=O)O,inactive,
COc1ccccc1N1CCN(C[C@@H]2CN3C(=O)N(C)c4ccccc4C3=N2)CC1,inactive,
COCC(=O)O[C@]1(CCN(C)CCCc2nc3ccccc3[nH]2)CCc2cc(F)ccc2[C@@H]1C(C)C,inactive,
O=C(NCc1ccccc1Cl)C1CCN(S(=O)(=O)N2CCC3(CC2)OCCO3)CC1,22.4 µM (active),
CN1CCCN([C@@H](c2ccccc2)c2ccc(Cl)cc2)CC1,inactive,
CCOC(=O)c1ccc(N)cc1,inactive,
OC[C@@H]1O[C@@H](n2cnc3c(NC4CCCC4)ncnc32)[C@H](O)[C@H]1O,inactive,
COC(=O)[C@@H](NC(=O)Nc1ccc(C(C)=O)cc1)C(C)C,17.8 µM (active),
C[C@@H]1Cc2ccccc2N1NC(=O)c1ccc(Cl)c(S(N)=O)c1 (some centres not stated),inactive,
CC1(O)c2ccccc2C(=O)N1CCc1ccccc1F (configuration not stated),0.251 µM (active),
COCC(=O)N1CCC[C@@]2(CCN(C(=O)Nc3cccc(F)c3)C2)C1,inactive,
Clc1cccc(Oc2cnc3ccccc3n2)c1,3.55 µM (active),
CSc1nc2ccccc2cc1/C=C(\C#N)c1ccc(Cl)cc1Cl,22.4 µM (active),
COc1ccc(CCCC(=O)NC2CCCCC2)cc1,3.16 µM (active),
CC12CS(=O)(=O)CC1SC(=S)N2c1ccccn1 (configuration not stated),inactive,
